Reference: PubChem BioAssay AID1159580 (chemical genetic matrix, 2015)
Where “and” joins values, the source holds several entries; their conditions need not be identical. Equal values may be shown once. Among all 5,500 compounds or so, about 2,000 (36%) were called active. Inconclusive results (about 18%) are left out. No stated cut-off is given here; in the data, active means normalized growth mostly below about 0.91 (no sharp cut-off); inconclusive means no clear call, values can overlap the other calls; inactive means mostly above about 0.92. Some of the results follow.

Test: chemical genetic growth profiling, strain panel (AID 1159580);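 further: tested at 20 µM; growth read once vehicle control cultures reached saturation at 30 °C; 1 = growth at the plate median or of vehicle wells; lower values mean less growth of the strain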
Details: S. cerevisiae deletion strains, growth OD

Measured: normalized growth

COc1ccc2c(=O)c(CC(=O)O)coc2c1
inactive: locus YAL021C, strain ccr4, hits give low values 1.01 | locus YAL026C, strain drs2, hits give low values 0.984 | locus YAL030W, strain snc1, hits give low values 0.983 | locus YBL061C, strain skt5, hits give low values 0.989 | locus YBR009C, strain hhf1, hits give low values 0.987 | locus YBR021W, strain FUR4, hits give low values 1.02 | locus YBR023C, strain chs3, hits give low values 0.999 | locus YBR171W, strain sec66, hits give low values 0.956 | locus YBR229C, strain ROT2, hits give low values 1 | locus YBR231C, strain swc5, hits give low values 0.972 | locus YBR279W, strain paf1, hits give low values 0.997 | locus YCL011C, strain gbp2, hits give low values 0.995 | locus YCL016C, strain dcc1, hits give low values 1.04 | locus YCL029C, strain bik1, hits give low values 1 | locus YCL061C, strain MRC1, hits give low values 1 | locus YCL069W, strain vba3, hits give low values 0.975 | locus YCR088W, strain abp1, hits give low values 0.971 | locus YDL005C, strain med2, hits give low values 0.985 | locus YDL035C, strain GPR1, hits give low values 1.03 | locus YDL040C, strain nat1, hits give low values 0.979 | locus YDL074C, strain BRE1, hits give low values 1.05 | locus YDL101C, strain DUN1, hits give low values 0.987 | locus YDL134C, strain PPH21, hits give low values 1.01 | locus YDL185W, strain tfp1, hits give low values 0.984 | locus YDL192W, strain arf1, hits give low values 1.01 | locus YDR001C, strain nth1, hits give low values 0.995 | locus YDR069C, strain doa4, hits give low values 0.953 | locus YDR101C, strain arx1, hits give low values 1.04 | locus YDR137W, strain rgp1, hits give low values 1 | locus YDR159W, strain sac3, hits give low values 0.926 | locus YDR162C, strain NBP2, hits give low values 1.05 | locus YDR195W, strain ref2 0.964 | locus YDR297W, strain sur2, hits give low values 0.965 | locus YDR318W, strain mcm21, hits give low values 0.991 | locus YDR334W, strain swr1, hits give low values 0.968 | locus YDR335W, strain msn5, hits give low values 0.987 | locus YDR388W, hits give low values 1 | locus YDR392W, strain spt3, hits give low values 0.939 | locus YDR502C, strain sam2, hits give low values 0.991 | locus YEL003W, strain gim4, hits give low values 0.98 | locus YEL037C, strain rad23, hits give low values 0.977 | locus YEL061C, strain CIN8 (second series), hits give low values 0.973 | locus YEL061C, strain CIN8, hits give low values 1.01 | locus YER015W, strain faa2, hits give low values 0.976 | locus YER016W, strain bim1, hits give low values 0.986 | locus YER110C, hits give low values 0.976 | locus YER111C, strain swi4, hits give low values 0.981 | locus YER155C, strain BEM2 (second series), hits give low values 0.981 | locus YER155C, strain BEM2, hits give low values 0.989 | locus YER167W, strain BCK2, hits give low values 1.01 | locus YFR010W, strain ubp6, hits give low values 0.969 | locus YGL078C, strain dbp3, hits give low values 0.96 | locus YGL086W, strain mad1, hits give low values 1.02 | locus YGL167C, strain pmr1, hits give low values 0.992 | locus YGL173C, strain kem1, hits give low values 0.982 | locus YGL227W, strain vid30, hits give low values 0.984 | locus YGL240W, strain doc1, hits give low values 0.951 | locus YGL248W, strain PDE1, hits give low values 1.01 | locus YGL253W, strain hxk2, hits give low values 0.961 | locus YGR078C, strain PAC10, hits give low values 1.01 | locus YGR135W, strain pre9, hits give low values 0.949 | locus YGR252W, strain gcn5, hits give low values 0.987 | locus YHR013C, strain ard1, hits give low values 1.02 | locus YHR027C, strain rpn1, hits give low values 0.969 | locus YHR030C, strain SLT2, hits give low values 1.01 | locus YHR079C, strain IRE1 (second series), hits give low values 0.984 | locus YHR079C, strain IRE1, hits give low values 0.991 | locus YHR094C, strain hxt1, hits give low values 0.983 | locus YHR129C, strain ARP1, hits give low values 1 | locus YHR142W, strain chs7, hits give low values 0.995 | locus YHR200W, strain rpn10, hits give low values 1.01 | locus YIL066C, strain RNR3, hits give low values 1 | locus YIL073C, strain SPO22, hits give low values 0.974 | locus YIL125W, strain kgd1, hits give low values 1 | locus YIR030C, strain dcg1, hits give low values 1 | locus YJL092W, strain hpr5, hits give low values 0.974 | locus YJL095W, strain BCK1 (second series), hits give low values 0.962 | locus YJL095W, strain BCK1, hits give low values 1.01 and 1.02 | locus YJL115W, strain asf1, hits give low values 0.984 | locus YJL129C, strain trk1, hits give low values 0.996 | locus YJL134W, strain LCB3, hits give low values 0.999 | locus YJL154C, strain vps35, hits give low values 0.987 | locus YJL164C, strain tpk1, hits give low values 1.01 | locus YJL166W, strain qcr8, hits give low values 0.973 | locus YJL168C, strain set2, hits give low values 0.987 | locus YJL187C, strain SWE1 (second series), hits give low values 0.993 | locus YJL187C, strain SWE1, hits give low values 0.977 | locus YJR043C, strain POL32, hits give low values 1.05
